KB-3-1 tox = qHTS assay for MDR1-selective chemotherapeutics: Primary screen using the parental adenocarcinoma cell KB-3-1; actives 1.4% (n = 400,000); KB-3-1 viability, CellTiter-Glo ATP luminescence, 72 h; Potency, µM (doses to about 46.1 µM), hits mostly cytotoxic; also: nearly all actives have a fitted effect of over 60% in size
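KB-3-1 cells, DMEM (no phenol red) + 10% FBS; compound by pin transfer, 72 h, 37 °C. Readout: CellTiter-Glo luminescence after 10 min. Data normalized, curve-fitted.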
PINK1 expr mod = A Quantitative High throughput Screen to Identify Chemical Modulators of PINK1 Expression | PINK1 immunofluorescence, high-content cytometry, 24 h | Potency, µM (highest dose often 76.6 µM), most hits filed as activators | actives 0.2% (n = 410,000) | AID 624263, 2012; active = well fitted activation curve with a large enough effect; inconclusive = small, poorly fitted or top-dose-only effect; cell line not stated here; also: nearly all actives have a fitted effect of over 65% in size
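PINK1 protein, normally rapidly degraded, was detected by immunofluorescence after 24 hour compound treatment of a stable cell line. Titration data (5 concentrations) came from laser-scanning cytometry, with CCCP-treated wells as controls.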
SW480 rerep = A quantitative high throughput screen for small molecules that induce DNA re-replication in SW480 colon adenocarcinoma cells. Potency, µM (top dose mostly 46.1 µM), usual class: activators. actives 1.8% (n = 340,000). AID 624297, 2012. SW480 DNA re-replication, Hoechst DNA content imaging, 48 h; also: nearly all actives have a fitted effect of over 55% in size
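250 cells/well; 23 nL cpd via pin tool; 48 hr, 37 C, 5% CO2; Hoechst 40 min; imager read of total nuclear intensity, ex 405/em 500-530 nm.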
ALOX12 inh = Primary qHTS assay for inhibitors of human arachidonate 12S-lipoxygenase (ALOX12): Round 2; actives 1.1% (n = 580,000); purified 12hLO, xylenol orange hydroperoxide absorbance; Potency, µM (highest dose often 108 µM), usual class: inhibitors; Polyunsaturated fatty acid lipoxygenase ALOX12 (Homo sapiens), P18054
Target sequence (P18054 whole entry, looked up): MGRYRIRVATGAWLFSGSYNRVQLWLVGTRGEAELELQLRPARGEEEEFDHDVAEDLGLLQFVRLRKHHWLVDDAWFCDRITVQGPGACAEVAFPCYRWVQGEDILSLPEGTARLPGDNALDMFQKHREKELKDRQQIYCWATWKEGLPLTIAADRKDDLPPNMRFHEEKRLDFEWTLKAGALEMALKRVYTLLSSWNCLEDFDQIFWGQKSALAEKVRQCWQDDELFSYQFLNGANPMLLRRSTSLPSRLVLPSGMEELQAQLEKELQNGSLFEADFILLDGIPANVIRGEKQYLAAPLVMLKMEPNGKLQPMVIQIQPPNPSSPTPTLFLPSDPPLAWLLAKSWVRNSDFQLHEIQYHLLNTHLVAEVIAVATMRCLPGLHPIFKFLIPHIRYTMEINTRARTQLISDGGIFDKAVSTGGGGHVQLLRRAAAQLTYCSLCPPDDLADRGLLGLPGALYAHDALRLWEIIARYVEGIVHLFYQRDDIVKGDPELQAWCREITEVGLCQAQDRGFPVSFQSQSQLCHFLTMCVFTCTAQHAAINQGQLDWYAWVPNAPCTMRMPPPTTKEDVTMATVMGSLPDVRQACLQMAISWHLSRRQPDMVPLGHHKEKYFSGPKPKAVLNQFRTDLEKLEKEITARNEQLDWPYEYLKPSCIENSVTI
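Hydroperoxide product was detected by ferrous iron/xylenol orange as the 573 to 405 nm absorbance ratio. Arachidonic acid at 40 uM (final) was turned over for 30 min at room temperature by 150 nM human 12hLO, pH 7.0 Hepes buffer, after 15 min compound preincubation.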
MCF10A rereplic = A quantitative high throughput screen for small molecules that induce DNA re-replication in MCF 10a normal breast cells | AID 624296, 2012 | actives 2.9% (n = 350,000) | Potency, µM (highest dose often 46.1 µM), usual class: activators | MCF 10A DNA re-replication, Hoechst nuclear intensity, 48 h; also: nearly all actives have a fitted effect of over 50% in size
KB-V1 MDR tox = qHTS assay for MDR1-selective chemotherapeutics: Primary screen using the drug-selected MDR subline cells KB-V1; KB-V1 MDR cells viability, CellTiter-Glo, 72 h; Potency, µM (titrated, usually from 46.1 µM), actives largely listed as cytotoxic; actives 3.4% (n = 400,000); also: nearly all actives have a fitted effect of over 60% in size
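KB-V1 cells (P-gp-expressing MDR subline of KB-3-1) in phenol-red-free DMEM with 10% FBS were exposed to library compounds over a concentration series for 72 h at 37 degrees C. Viability read by CellTiter-Glo luminescence; concentration-effect curves fitted after normalization.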
A number is an active result; n = inactive; u = inconclusive; x = no result given; [ ] = dose if it differs, or a comment. In the library only some 5.8% were active in any assay of this set; here they are far more common. Unless noted, calls follow the shape of the dose curve; as a rule, active = well fitted curve in the direction sought with a large enough effect; inconclusive = small, poorly fitted or top-dose-only effect, or another doubt; inactive = no such curve, though single readings can be large; an effect the other way counts as inactive or inconclusive.

SMILES	KB-3-1 tox	PINK1 expr mod	SW480 rerep	ALOX12 inh	MCF10A rereplic	KB-V1 MDR tox
O=C1c2c(nc(COc3cccc(C(F)(F)F)c3)n2Cc2ccccc2)NCCN1CC1CC1	x	x	x	n	x	x
Cc1ccc(Nc2nc(CSc3nnnn3C3CC3)cs2)cc1	x	x	x	n	x	x
CC(=O)Nc1cccc(-c2ccnc3c2CC(C)(C(=O)Nc2cccc(Oc4ccccc4)c2)O3)c1 (configuration not stated)	u	n	x	u	x	20.6µM
Cc1ccc2c(n1)N(C)[C@H](CO)CCN(Cc1ccc(C(F)(F)F)cc1)C2	x	x	x	n	x	x
CC1(C)[C@H](Cc2cc(CC3CCCCC3)on2)C[C@@H]1NC(=O)c1ccccc1	x	x	x	n	x	x
c1ccc(-n2cnnc2SCc2nc3ccccc3s2)cc1	n	n	n	n	u	20.6µM
CCc1nc2c(OCc3ccc(F)cc3)cccn2c1N(C)C(=O)COc1ccccc1	23µM	n	x	n	x	6.5µM
COC(=O)C1=C(C)N=C2SC=C(CC(=O)NCC3CCCO3)N2C1c1cc(OC)ccc1OC (configuration not stated)	x	x	x	n	x	x
CCCn1c(C)ccc(-c2noc(CCC(=O)Nc3ccc(OCC)cc3)n2)c1=O	x	x	x	n	x	x
CSc1ccc(C(C)NC(=O)Cc2ccccc2C)cc1 (configuration not stated)	x	x	x	n	x	x
O=C(NCc1ccccc1)c1ccc(CS(=O)(=O)Cc2ccccc2F)o1	n	n	n	n	n	16.4µM
Cc1ccc2cc(C(=O)NCCN(C(C)C)C(C)C)[nH]c2c1	x	x	x	n	x	x
N#C/C(C(=O)NCc1ccco1)=C1/SC=C(c2ccccc2)N1c1ccccc1	n	n	29µM	n	u	n
COc1ccc(C2C(=O)N(CCc3ccccc3)CC(=O)N2C2CCCC2)cc1 (configuration not stated)	n	n	n	n	n	3.7µM
Cc1ccc(S(=O)(=O)N2CCOCC2)cc1NC(=O)CSc1nc2ccccc2c(=O)n1Cc1ccccc1	n	n	n	n	n	8.2µM
CCCn1c(C)cc(C(=O)CSc2nnc(C(C)Oc3ccccc3F)o2)c1C (configuration not stated)	x	x	x	n	x	x
O=C(CCSc1nc2ccccc2s1)N/N=C/c1c(O)ccc2ccccc12	u	u	6.5µM	n	21µM	n
CC1(C)C2([N+](=O)[O-])CN(CCO)CC1([N+](=O)[O-])CN(CCO)C2	n	n	n	n	n	n
COc1ccccc1-c1nc(Nc2ccncc2)c2ccccc2n1	x	n	x	28.2µM	x	x
CC(C)(C)c1ccc(OCCCNC2CCCC2)cc1	u	n	u	u	16µM	u
CCCCS(=O)(=O)/C=C\C1C2C=CC(C2)C1S(=O)(=O)CCCC (configuration not stated)	n	n	n	n	n	n
Cc1ccc(NNC(=O)c2cc(C(C)(C)C)nn2Cc2ccccc2)cc1	12µM	n	n	u	u	n
COc1ccc(Br)c(Cn2c(C)c(C(=O)N(C)Cc3ccc(F)cc3)sc2=O)c1	u	n	x	n	x	8.2µM
COc1cc2c3c(c1OC)-c1cc4c(cc1CC3(C#N)N(C(=O)c1ccccc1)CC2)OCO4 (configuration not stated)	n	n	n	n	n	3.3µM
CCOCCn1c(C)c(C(=O)OCC)c2cc(O)c3ccccc3c21	n	n	n	n	n	2.1µM
SMILES	KB-3-1 tox	PINK1 expr mod	SW480 rerep	ALOX12 inh	MCF10A rereplic	KB-V1 MDR tox
CC(C)CNC(=O)c1cccc(NC(=O)c2ccc(Cl)c([N+](=O)[O-])c2)c1	n	n	n	n	u	21µM
COc1ccccc1NC(=O)c1oc2ccccc2c1C	n	n	x	n	x	n
CC(Oc1ccccc1Cl)C(=O)/C=C/N(C)C (configuration not stated)	n	n	n	u	18µM	u
COc1ccc(-n2nc(C#N)c(Cl)cc2=O)cc1	u	n	u	n	0.73µM	n
O=C(Nc1cc(Cl)ccc1-n1cncn1)c1ccc([N+](=O)[O-])o1	13µM	n	21µM	n	u	u
CSc1ccc(/C=N/NC(=O)C2CC2)cc1	x	x	x	n	x	x
N#Cc1cc([N+](=O)[O-])ccc1NC(=O)COC(=O)CC12CC3CC(CC(Br)(C3)C1)C2	x	x	x	n	x	x
CCn1c(O)c(N=NC(=O)CNC(=O)c2ccco2)c2ccccc21	u	n	n	n	n	n
O=C(c1ccccc1)N1CCN(c2ccc([N+](=O)[O-])c(NCc3cccnc3)c2)CC1	u	n	n	n	n	2.6µM
C[C@H]1CN([C@@H](C)CO)C(=O)Cc2cc(NC(=O)Cc3cn(C)c4ccccc34)ccc2O[C@@H]1CN(C)S(=O)(=O)c1cn(C)cn1	n	n	3.66µM	n	n	n
CCOCCCNCc1ccc(OC)cc1	n	n	n	u	n	n
O=C(CSc1cnc2ccccc2n1)Nc1ccc2c(c1)OCCCO2	x	x	x	n	x	x
O=C(Nc1ccc(Nc2ccccc2)nc1)c1cccc[n+]1[O-]	x	x	x	n	x	x
CCOc1ccc(S(=O)(=O)N2CCN(c3c(C)cccc3C)CC2)c2ccccc12	n	n	x	u	x	u
N/C(=N\OC(=O)c1ccc2ccccc2c1)c1ccccn1	n	n	u	n	n	u
O=C(Cn1c(=O)n(-c2ccc(F)cc2)c(=O)c2sccc21)c1ccccc1	n	n	n	n	n	21µM
COc1cc(/C=C2\SC(c3ccc(C)cc3)=NC2=O)ccc1O	n	n	n	6.3µM	n	n
CC(C)CNC(=O)C(C)Sc1cc(C(=O)NC2CC2)c2ccccc2n1 (configuration not stated)	x	x	x	n	x	x
Cc1nn(C)cc1CN(C)C(=O)Cn1nc(C(F)(F)F)c(Br)c1C1CC1	x	x	x	n	x	x
COc1ccc2nc(-c3ccccc3)[nH]c2c1	n	n	n	n	n	n
O=C(O)/C=C/c1ccc(-c2ccc(Br)cc2Cl)o1	x	x	x	7.94µM	x	x
O=C1NC(=Nc2ccccc2)S/C1=C\c1cccnc1	n	n	u	n	n	n
O=C(Nc1sc2c(c1C(=O)Nc1cccc(Cl)c1)CCCC2)c1cccs1	x	n	x	45µM	x	x
CCC1COCCN1Cc1cn(-c2ccccc2)nc1-c1ccc(OC)cc1F (configuration not stated)	x	x	x	n	x	x
CC1C=CC(C)N1c1ncnc2c1CN(C1CCNC1)C(=O)CN2C (configuration not stated)	x	x	x	n[6.33 µM]	x	x
SMILES	KB-3-1 tox	PINK1 expr mod	SW480 rerep	ALOX12 inh	MCF10A rereplic	KB-V1 MDR tox
COc1ccc(S(=O)(=O)N2CCOCC2)cc1NC(=O)CN1CCCC1	n	n	n	n	n	n
O=C(CCCc1ccccc1)N1CCN(c2ccc([N+](=O)[O-])cc2)CC1	n	n	n	n	n	16.4µM
COc1ccc(OC)c(NC(=S)NCCSc2ccc(C)cc2)c1	n	n	n	u	n	23.1µM
COc1ccc(C(=O)NNC(=S)NC(=O)c2cccs2)cc1	u	n	n	u	u	n
COC(=O)c1cccc(C(=O)Nc2ccc(C)cc2Br)n1	n	n	n	n	n	14.6µM
O=C(c1cc(-c2ccccc2)nc2ccccc12)N1CCc2ccccc2C1	u	n	n	n	n	18µM
C=C1[C@@H](O)CN(Cc2ccc(OC)cc2)S1(=O)=O	u	x	x	x	x	n
Cc1ccc2c(ccn2CCC(=O)Nc2nnc(C3CC3)s2)c1	x	x	x	n	x	x
